Results on 16 compounds are retold here after PubChem BioAssay (EPA / NIEHS).

Some compounds were tested as several samples or in several runs, with calls that do not always agree. Activity calls are given as the source filed them. Rule for the calls: active = hit-call score of the fitted dose curve at least 0.9, where 1 is the maximum; inactive = score below 0.9.

The nature of experiment [1]: ATG_GRE_CIS: Attagene CIS-FACTORIAL HepG2 Assay for human Glucocorticoid Response Elements (GRE) (AID 2282947). The conditions noted are these: HepG2 GRE cis-reporter, Attagene multiplex mRNA; actives raise or lower the signal. A digest of the protocol: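 Endogenous transcription factor activity is read through cis-element reporter constructs transiently transfected into HepG2 cells. After 24 h treatment, labelled RT-PCR products are resolved by capillary electrophoresis; DMSO sets baseline for bidirectional curve fitting.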

Experiment [2] can be described thus: ATG_ISRE_CIS: Attagene CIS-FACTORIAL HepG2 Assay for human Interferon Regulatory Factor 1 (IRF1) binding to an Interferon-Stimulated Response Element (ISRE) (AID 2282948). The conditions noted are these: HepG2 ISRE cis-reporter (Attagene), mRNA transcription readout; actives raise or lower the signal. A digest of the protocol: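 HepG2 cells transiently transfected with multiplexed cis-promoter reporter units; after 24 h compound exposure, reporter mRNA quantified by RT-PCR, FAM labelling, HpaI digestion and capillary electrophoresis. Bidirectional fit versus DMSO baseline.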

Experiment [3] is described as follows: ATG_M_32_CIS: Attagene CIS-FACTORIAL HepG2 Assay for M32 Transcription Factor (Internal Marker) (AID 2282949).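 Note: background control marker of the multiplexed CIS panel rather than a real target.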 The following applies: HepG2 Attagene cis-factorial M32 reporter, mRNA; actives raise or lower the signal. A digest of the protocol: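 Internal background marker read-out: RT-PCR/capillary electrophoresis fluorescence of reporter transcripts from transiently transfected HepG2 cells after 24 h chemical exposure. Activity fitted bidirectionally relative to DMSO negative control.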

The nature of experiment [4]: ATG_M_06_CIS: Attagene CIS-FACTORIAL HepG2 Assay for M06 Transcription Factor (Internal Marker) (AID 2282950). The following applies: HepG2 Attagene CIS-FACTORIAL M06 internal marker reporter; actives raise or lower the signal. In outline:
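Read-out is fluorescence of labelled reporter cDNA fragments resolved by capillary electrophoresis after RT-PCR. Cells: HepG2 carrying transfected cis-promoter reporter units, treated 24 h. Gain or loss of signal fitted relative to DMSO.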

In experiment [5] the target is Hypoxia-inducible factor 1-alpha (Homo sapiens) (UniProt Q16665). The experiment is described as follows: ATG_HIF1a_CIS: Attagene CIS-FACTORIAL HepG2 Assay for human Hypoxia Inducible Factor 1 (HIF1A) (AID 2282951). The following applies: HepG2 Attagene cis-factorial HIF1a reporter transcription; actives raise or lower the signal. A digest of the protocol:
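HepG2 cells transiently transfected with multiple cis-regulated reporter transcription units measure endogenous transcription factor activity. After 24 h exposure, reporter mRNA is quantified by RT-PCR with 6-FAM labelling, HpaI digestion and capillary electrophoresis. Bidirectional fitting against DMSO.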

Experiment [6] concerns the target Hepatocyte nuclear factor 6 (Homo sapiens) (UniProt Q9UBC0). The experiment is described as follows: ATG_HNF6_CIS: Attagene CIS-FACTORIAL HepG2 Assay for human Hepatocyte Nuclear Factor 6 (HNF6) (AID 2282952). The following applies: HepG2 Attagene cis-factorial HNF6 reporter transcription; actives raise or lower the signal. In outline:
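Cells are HepG2 carrying transiently transfected cis-promoter reporter units. Treatment lasts 24 h, after which reporter transcripts are reverse-transcribed, amplified, FAM-labelled and sized by capillary electrophoresis. DMSO serves as baseline.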

Experiment [7] concerns the target Heat shock factor protein 1 (Homo sapiens) (UniProt Q00613). The experiment is described as follows: ATG_HSE_CIS: Attagene CIS-FACTORIAL HepG2 Assay for human Heat Shock Transcription Factor 1 (HSE) (AID 2282953). The conditions noted are these: HepG2 HSE cis-reporter, Attagene RNA transcription; actives raise or lower the signal. A digest of the protocol:
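HepG2, transient MRTU transfection, cis-promoter reporters (endogenous TF activity). 24 h compound. RNA → oligo(dT) RT → PCR → 6-FAM primer extension → HpaI cut → CE. Bidirectional fit vs DMSO.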

The nature of experiment [8]: ATG_MRE_CIS: Attagene CIS-FACTORIAL HepG2 Assay for human Metal Responsive Element (MRE) (AID 2282954). The conditions noted are these: HepG2 MRE cis-reporter transcription, Attagene multiplex; actives raise or lower the signal. In outline:
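Fluorescent reporter fragments separated by capillary electrophoresis give mRNA induction for the MRE unit after 24 h treatment of transfected HepG2 cells. Endogenous transcription-factor activity is read; DMSO serves as negative control and baseline.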

Experiment [9] is described as follows: ATG_PBREM_CIS: Attagene CIS-FACTORIAL HepG2 Assay for human Phenobarbital-responsive Enhancer Module (PBREM) (AID 2282955). The following applies: HepG2 PBREM cis-reporter, Attagene multiplexed transcription; actives raise or lower the signal. In outline: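 HepG2 cells transiently transfected with multiple cis-regulated reporter units measure endogenous transcription factor activity; 24 h compound exposure. Reporter mRNA quantified by RT-PCR, fluorescent labelling, HpaI digestion and capillary electrophoresis; bidirectional fit versus DMSO.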

Experiment [10] concerns the target Paired box protein Pax-6 (Homo sapiens) (UniProt P26367). In words: ATG_Pax6_CIS: Attagene CIS-FACTORIAL HepG2 Assay for human Paired Box 6 (PAX6) (AID 2282956). The following applies: HepG2 CIS-FACTORIAL PAX6 reporter transcription, RNA readout; actives raise or lower the signal. In outline:
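HepG2 cells transiently transfected with multiplexed cis-promoter reporter units (endogenous TF activity) were dosed for 24 h. Reporter mRNA was quantified by RT-PCR, 6-FAM labeling, HpaI digestion and capillary electrophoresis; bidirectional fitting versus DMSO baseline.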

Chain of Heat shock factor protein 1 (Homo sapiens) (Q00613 whole entry, looked up): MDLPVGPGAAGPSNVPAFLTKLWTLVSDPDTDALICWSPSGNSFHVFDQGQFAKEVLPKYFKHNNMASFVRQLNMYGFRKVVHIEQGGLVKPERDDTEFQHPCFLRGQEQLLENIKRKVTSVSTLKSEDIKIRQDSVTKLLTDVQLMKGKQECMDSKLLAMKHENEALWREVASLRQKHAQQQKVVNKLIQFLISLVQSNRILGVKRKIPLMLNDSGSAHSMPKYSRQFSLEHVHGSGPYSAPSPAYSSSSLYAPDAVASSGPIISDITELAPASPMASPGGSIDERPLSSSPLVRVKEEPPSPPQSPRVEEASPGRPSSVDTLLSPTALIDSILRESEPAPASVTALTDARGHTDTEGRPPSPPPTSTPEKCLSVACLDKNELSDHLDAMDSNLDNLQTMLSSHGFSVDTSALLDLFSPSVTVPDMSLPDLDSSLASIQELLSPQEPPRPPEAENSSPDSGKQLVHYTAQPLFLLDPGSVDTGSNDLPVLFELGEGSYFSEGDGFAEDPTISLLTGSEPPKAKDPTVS
Chain of Hepatocyte nuclear factor 6 (Homo sapiens) (Q9UBC0 whole entry, looked up): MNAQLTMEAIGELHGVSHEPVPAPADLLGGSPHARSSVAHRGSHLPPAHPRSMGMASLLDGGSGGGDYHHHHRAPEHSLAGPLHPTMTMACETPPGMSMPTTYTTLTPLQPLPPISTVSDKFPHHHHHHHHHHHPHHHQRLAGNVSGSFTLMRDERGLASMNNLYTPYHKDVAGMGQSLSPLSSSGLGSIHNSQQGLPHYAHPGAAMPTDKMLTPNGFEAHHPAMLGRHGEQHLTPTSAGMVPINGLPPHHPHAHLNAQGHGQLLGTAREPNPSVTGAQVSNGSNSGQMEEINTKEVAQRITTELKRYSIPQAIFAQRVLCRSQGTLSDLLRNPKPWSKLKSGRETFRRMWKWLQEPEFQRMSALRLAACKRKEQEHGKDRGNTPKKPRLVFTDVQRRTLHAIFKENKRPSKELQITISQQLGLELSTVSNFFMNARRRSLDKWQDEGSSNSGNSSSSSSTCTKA
Chain of Hypoxia-inducible factor 1-alpha (Homo sapiens) (Q16665 whole entry, looked up): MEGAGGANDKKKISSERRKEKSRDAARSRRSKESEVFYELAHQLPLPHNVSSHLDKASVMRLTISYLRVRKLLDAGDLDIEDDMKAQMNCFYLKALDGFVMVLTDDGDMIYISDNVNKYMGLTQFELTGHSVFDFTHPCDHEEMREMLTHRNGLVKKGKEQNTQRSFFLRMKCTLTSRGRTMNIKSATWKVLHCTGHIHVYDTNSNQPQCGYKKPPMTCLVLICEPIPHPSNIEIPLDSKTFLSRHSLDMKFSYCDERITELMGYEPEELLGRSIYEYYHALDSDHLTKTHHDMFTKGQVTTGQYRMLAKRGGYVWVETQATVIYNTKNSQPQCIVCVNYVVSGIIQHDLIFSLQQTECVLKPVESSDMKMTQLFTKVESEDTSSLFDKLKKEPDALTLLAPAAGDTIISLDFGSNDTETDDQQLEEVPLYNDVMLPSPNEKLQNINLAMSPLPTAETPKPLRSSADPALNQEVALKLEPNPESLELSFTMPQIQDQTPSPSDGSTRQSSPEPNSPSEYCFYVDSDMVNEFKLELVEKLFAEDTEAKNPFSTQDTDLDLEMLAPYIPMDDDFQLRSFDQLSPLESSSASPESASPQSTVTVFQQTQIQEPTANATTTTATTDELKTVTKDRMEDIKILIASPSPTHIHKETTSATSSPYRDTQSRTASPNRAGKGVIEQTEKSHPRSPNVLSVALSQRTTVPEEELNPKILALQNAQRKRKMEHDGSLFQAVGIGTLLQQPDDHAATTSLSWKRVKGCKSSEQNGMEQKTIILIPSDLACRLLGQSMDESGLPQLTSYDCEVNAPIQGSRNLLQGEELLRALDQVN
Chain of Paired box protein Pax-6 (Homo sapiens) (P26367 whole entry, looked up): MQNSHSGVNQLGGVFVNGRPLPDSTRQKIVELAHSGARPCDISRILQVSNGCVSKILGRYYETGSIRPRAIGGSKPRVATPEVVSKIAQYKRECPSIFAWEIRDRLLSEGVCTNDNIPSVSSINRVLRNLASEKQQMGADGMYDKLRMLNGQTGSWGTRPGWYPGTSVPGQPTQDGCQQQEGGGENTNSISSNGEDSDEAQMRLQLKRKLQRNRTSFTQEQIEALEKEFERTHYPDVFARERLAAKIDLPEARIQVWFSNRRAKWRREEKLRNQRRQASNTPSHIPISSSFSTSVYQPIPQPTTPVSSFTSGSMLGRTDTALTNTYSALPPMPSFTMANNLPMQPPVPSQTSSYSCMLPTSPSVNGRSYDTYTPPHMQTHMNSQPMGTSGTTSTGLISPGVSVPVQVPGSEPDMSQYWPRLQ

Turning to `COP(=O)(NC(C)=O)SC` (centres undefined), the result in experiment [1], in experiment [2], in experiment [3], in [4], in experiment [5] and in experiment [6] was inactive. The compound was called inactive in experiment [7], in experiment [8], in [9] and in experiment [10].
Usually AC50 stands for the concentration giving half of the maximal activity seen. In the case of `CCOP(=S)(OCC)Oc1ccc([N+](=O)[O-])cc1`, the compound was classed as inactive in [1], in [2], in experiment [3], in experiment [4], in experiment [5] and in experiment [6]. The compound was called inactive in experiment [7], in experiment [9] and in experiment [10]. The half-maximal activity concentration (AC50) in [8] was 50 µM (active).
`CCOP(=S)(OCC)Oc1cc(C)nc(C(C)C)n1`: the result in experiment [1], in experiment [2], in experiment [3], in [4], in experiment [5] and in experiment [6] was inactive. The result in experiment [7], in experiment [8] and in experiment [10] was inactive. In addition, the AC50 in [9] was 9.92 µM (active).
As for `CCc1cnc(C2=NC(C)(C(C)C)C(=O)N2)c(C(=O)O)c1` (centres undefined), the compound was classed as inactive in experiment [1], in experiment [2], in [3], in experiment [4], in experiment [5] and in experiment [6]. The outcome in experiment [7], in experiment [8], in [9] and in experiment [10] was inactive.
On to `CCOP(=S)(OCC)SCCSCC`, for which the AC50 in experiment [1] was 15.4 µM (active); in experiment [9], 30.5 µM (active). Also, the compound was classed as inactive in experiment [2], in [3], in [4], in experiment [5], in experiment [6] and in [7]. Besides, the result in experiment [8] and in [10] was inactive.
In the case of `COP(=O)(OC)OC(Br)C(Cl)(Cl)Br` (centres undefined), the result in experiment [1], in experiment [2], in experiment [3], in experiment [4], in experiment [5] and in experiment [6] was inactive. Also, the result in experiment [7], in [8], in experiment [9] and in experiment [10] was inactive.
Take `COP(=O)(OC)SCn1c(=O)oc2cc(Cl)cnc21`: the call in experiment [1], in experiment [2], in experiment [3], in [4], in experiment [5] and in [6] was inactive. Further, the compound was called inactive in experiment [7], in [8], in [9] and in experiment [10].
`CCCSP(=O)(OCC)SCCC`: the call in [1], in [2], in experiment [3], in experiment [4], in [5] and in experiment [6] was inactive. Moreover, the result in experiment [7], in [8], in experiment [9] and in experiment [10] was inactive.
Consider `O=[N+]([O-])c1cc(C(F)(F)F)c(Cl)c([N+](=O)[O-])c1Nc1ncc(C(F)(F)F)cc1Cl`, for which the half-maximal activity concentration (AC50) was 20.3 µM (active) in experiment [1]; 16.6 µM (active) in experiment [2]; 18.1 µM (active) in [3]; 17.1 µM (active) in experiment [6]; 6.88 µM (active) in experiment [10]. Besides, the call in experiment [1], in [2], in experiment [3], in experiment [4], in experiment [5] and in experiment [6] was inactive. Also, the call in experiment [7], in experiment [8], in [9] and in experiment [10] was inactive.
With `CSc1nnc(C(C)(C)C)c(=O)n1N`, the outcome in experiment [1], in experiment [2], in experiment [3], in [4], in experiment [5] and in [6] was inactive. In addition, the compound was classed as inactive in experiment [7], in experiment [8], in experiment [9] and in experiment [10].
Regarding `C#CC(C)(C)NC(=O)c1cc(Cl)cc(Cl)c1`, the call in experiment [1], in experiment [2], in [3], in experiment [4], in [5] and in [6] was inactive. Further, the compound was called inactive in [7] and in [10]. The AC50 in experiment [8] and in experiment [9] was 50 µM (active) each time.
With `O=C(O)c1cc(Oc2ccc(C(F)(F)F)cc2Cl)ccc1[N+](=O)[O-]`, the compound was classed as inactive in [1], in experiment [2], in experiment [3], in [4], in experiment [5] and in [6]. Also, the outcome in experiment [7], in experiment [8] and in experiment [10] was inactive.
For the compound `CCCCN(CC)c1c([N+](=O)[O-])cc(C(F)(F)F)cc1[N+](=O)[O-]`, the compound was called inactive in [1], in [2], in [3], in [4], in experiment [5] and in [6]. The call in [7], in [8] and in experiment [10] was inactive. Also, the half-maximal activity concentration (AC50) in experiment [9] was 14.9 µM (active).
For `Nc1c(Cl)cc([N+](=O)[O-])cc1Cl`, the half-maximal activity concentration (AC50) was 86.3 µM (active) in experiment [1] and 64.6 µM (active) in [8]. The compound was called inactive in [2], in [3], in [4], in [5], in experiment [6] and in [7]. Also, the result in [9] and in [10] was inactive.
In the case of `N#CSCSC#N`, the outcome in [1], in [2], in experiment [3], in experiment [4], in experiment [5] and in [6] was inactive. In addition, the call in [7], in experiment [8], in experiment [9] and in [10] was inactive.
For `CCc1cccc(CC)c1N(COC)C(=O)CCl`, the compound was called inactive in [1], in experiment [2], in experiment [3], in [4], in experiment [5] and in experiment [6]. In addition, the compound was classed as inactive in experiment [7], in [8], in [9] and in experiment [10].
